# Hits are enriched below; roughly 12% of the tested compounds scored in any of these assays.
# Pf growth 96h = inhibits malaria parasite growth, 96 h. P. falciparum luciferase reporter growth, 96 h. Potency, µM (highest dose often 28.7 µM), for inactives: at the highest dose activity change, negative = inhibition, actives largely listed as inhibitors. 320,000 tested, 6.9% active. AID 504834; also: % is scaled to controls: 0 for no effect and ±100 for the full control effect
#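 Readout is luminescence from an integrated firefly luciferase in P. falciparum. Red cells, 2% hematocrit and 0.05% parasitemia final, were cultured with compound through two parasite generations (96 hours) at 37 C, 5% CO2.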
# Pf growth 48h = inhibits P. falciparum growth in the first generation, 48 h | P. falciparum luciferase growth in erythrocytes, 48 h | Potency, µM (series often up to 28.7 µM), for inactives: at the top dose activity change, negative = inhibition, actives largely listed as inhibitors | 310,000 tested, 5.9% active | AID 504832; also: % is scaled to controls: 0 for no effect and ±100 for the full control effect
#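 Erythrocytes infected with P. falciparum carrying an integrated firefly luciferase reporter (2% hematocrit, 0.1% parasitemia final) were exposed to compounds in RPMI 1640 with 0.5% Albumax at 37 C, 5% CO2. Growth inhibition was scored as reduced luminescence.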
# SARS PLpro yeast = inhibitors of SARS-CoV papain-like protease in yeast | Potency, µM (doses to about 32.9 µM), for inactives: at the top dose activity, positive = growth rescue, hits mostly activators | AID 485353 | 330,000 tested, 0.19% active | S. cerevisiae expressing SARS-CoV PLpro, growth rescue; calls by dose curve; also: 0% is about no effect; nearly all actives have a fitted effect of over 55% in size
# Sm TGR inh = blocks Schistosoma mansoni thioredoxin glutathione reductase; Q962Y6; purified TGR, DTNB reduction, TNB absorbance 405 nm; Potency, µM (highest dose often 114 µM), without a hit: at the top dose activity change, negative = inhibition, usual class: inhibitors; 360,000 tested, 3% active; AID 485364; also: % is scaled to controls: 0 for no effect and ±100 for the full control effect; nearly all actives have a fitted effect of over 60% in size
#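 TGR 20 nM + NADPH 100 uM (dispensed conc.), cpd preinc 15 min RT; start with NADPH (500 uM addition) then DTNB (15 mM addition). Kinetic TNB absorbance, 405 nm filter. Four-parameter Hill fit across titration.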
# * marks the source's active call; other numbers are inactive results; u = inconclusive; x = no result given; [ ] = dose if it differs, or a comment. Unless noted, calls follow the shape of the dose curve; as a rule, active = well fitted curve in the direction sought with a large enough effect; inconclusive = small, poorly fitted or top-dose-only effect, or another doubt; inactive = no such curve, though single readings can be large; an effect the other way counts as inactive or inconclusive. Potency is read from the fitted curve at half-maximal effect.
SMILES,Pf growth 96h,Pf growth 48h,SARS PLpro yeast,Sm TGR inh
OC(CN1CCN(C(c2ccccc2)c2ccccc2)CC1)c1ccccc1 (stereo not drawn),u,9.3µM*,2%,-9%
Cc1nc2c(C(=O)NCc3ccccc3Cl)c[nH]n2c(=O)c1Cl,27%,10%,-1%,-5%
COc1ccc(/C=N/NC(=O)c2cc(-c3ccccc3OC)nc3ccccc23)cc1COC(C)=O,1.9µM*,12µM*,5%,7%
Cc1ccc(C)c(OCC(=O)Nc2ccccc2N2CCCC2)c1,u,u,-4%,-8%
C=CCn1c(C)cc(C(=O)CSc2nnc(Cc3ccccc3)o2)c1C,u,7%,u,0%
CCOC(=O)N1CCN(c2ccc(S(=O)(=O)N(Cc3ccccc3)Cc3ccccc3)cn2)CC1,-29%,13µM*,u,2%
Cc1ccc(C(=O)N2CCN(c3ccc(NC(=S)NC(=O)c4cccs4)cc3)CC2)cc1,-15%,u,1%,10%
CCOc1ccc(C(=O)Nc2cc(S(=O)(=O)Nc3ccccc3Cl)ccc2N2CCOCC2)cc1,2.6µM*,u,-10%,2%
CCOC(=O)C1CCC(CN(Cc2ccc(Cl)cc2)S(=O)(=O)c2ccc(F)c(C(=O)Nc3cccc(F)c3)c2)CC1 (stereo not drawn),x,x,x,11%
COc1ccc(-c2cn3cccnc3n2)cc1NC(=O)c1cccs1,12µM*,3%,-6%,3%
COc1ccc2[nH]c(=O)c(CN(Cc3cccs3)Cc3nnnn3Cc3ccccc3)cc2c1,x,u,2%,0%
CCOC(=O)C1CCN(C(=O)c2cnn(-c3ccc(F)cc3)c2-n2cccc2)CC1,x,x,x,-9%
CCc1ccc(NC(=O)CC2C(=O)N(c3ccc(F)cc3)C(=O)N2Cc2ccc(F)cc2)cc1 (stereo not drawn),x,x,x,11%
C/C=C(/C)C(=O)Nc1cccc(C2=NOC3(C2)C[C@H](C(N)=O)N(C(=O)Cc2ccc([N+](=O)[O-])cc2)C3)c1 (stereo partly drawn),u,12µM*,1%,2%
COCCNC(=O)CCC1CCN(Cc2cccc(-c3ccc(C)o3)c2)CC1,-4%,4%,-4%,40µM*
Fc1ccccc1Cn1c2[n+](c3ccc(C(F)(F)F)cc31)CCCCC2,2.3µM*,u,-2%,-7%
Cc1cccc(N2C(=O)CSC2c2cccnc2)c1 (stereo not drawn),-7%,x,3%,-8%
Cc1ccccc1Nc1cc(C(=O)NCc2cccs2)c2ccccc2n1,x,x,x,4%
CCC(C(=O)O)N1C(=O)c2ccccc2C1=O (stereo not drawn),29%,-12%,1%,-8%
COc1ccc(CCNC2CC(C)N(C)CC2C)cc1OC (stereo not drawn),u,2%,-2%,2%
CC1(C)CC(=O)C2=C(C1)N(c1ccccc1)C(N)=C(C#N)C2c1ccccc1 (stereo not drawn),u,u,-8%,-16%
Cc1sc2ncnc(N3CCC(C(=O)Nc4ccc(S(N)(=O)=O)cc4)CC3)c2c1C,u,u,1%,-7%
COc1ccc(C)cc1N(C(=O)c1snc(C(N)=O)c1N)C(C(=O)NC1CCCC1)c1ccc(F)cc1 (stereo not drawn),21%,9.3µM*,1%,-11%
CN1CCc2c(sc3nc(SCC(N)=O)n(-c4ccccc4)c(=O)c23)C1,x,u,-3%,u
Fc1ccccc1N1CCN(c2ncnc3onc(-c4ccc(Cl)cc4)c23)CC1,x,x,x,0%
SMILES,Pf growth 96h,Pf growth 48h,SARS PLpro yeast,Sm TGR inh
CC(C)CN(C(=O)c1nn(C)c(=O)c2ccccc12)c1nc2ccccc2s1,x,10µM*,-1%,4%
CC1CCCCN1CCNC(=O)c1ccc2c(c1)N(Cc1cccc(Cl)c1)C(=O)c1ccccc1S2=O (stereo not drawn),2%,2.9µM*,2%,5%
COc1ccc(-n2cc(C(=O)Nc3cc(F)ccc3F)c3ccccc3c2=O)cc1,x,x,x,3%
O=C([C@H](Cc1ccccc1)NS(=O)(=O)c1ccc(Cl)cc1)N1CC[C@@]2(O)CCCC[C@H]2C1,u,13µM*,3%,4%
NS(=O)(=O)c1ccc(CCNC(=O)c2ccc3nc4ccc(Cl)cc4c(=O)n3c2)cc1,6%,12µM*,0%,-26%
Cc1ccc(C(O)(c2ccc(C)c(C)c2)C2CN3CCC2CC3)cc1C (stereo not drawn),u,4%[0.00184 µM],1%,4%
CCOC(=O)C1CCCN(c2c(Nc3ccc(C)c(C)c3)c(=O)c2=O)C1 (stereo not drawn),-16%,8.3µM*,5%,5%
CC(=O)/C(=N\Nc1ccccc1)Oc1ccc([N+](=O)[O-])cc1,10µM*,9.3µM*,-3%,-5%
O=C(c1ccc(Cl)cc1)c1ccccc1C(=O)N1CCOCC1,38%,10%,-1%,3%
CCOc1ccc(C(C)=O)cc1COc1cccnc1[N+](=O)[O-],1%,22%,-4%,35µM*

# Bioassay records as filed in PubChem BioAssay.
